Assay results as given in PubChem BioAssay (NCATS).
Values joined by “and” are separate entries in the source; they are usually repeats but may differ in a detail not shown here. Identical values can stand only once. Records with an inconclusive call do not appear. Active and inactive are the calls of the source. Unless noted, the call rests on the fitted dose curve.

Assays:
[1] = qHTS for Inhibitors of the Functional Ribonucleoprotein Complex (vRNP) of Lassa (LASV) Arenavirus: LASV Primary Screen - GLuc reporter signal (AID 1347082; calls by dose curve; tested in HEK293 reporter line; further: nearly all actives have a fitted effect of over 60% in size; further: potency means the concentration at half of the fitted maximal effect)
[2] = qHTS for Inhibitors of the Functional Ribonucleoprotein Complex (vRNP) of Lassa (LASV) Arenavirus: Viability assay - alamar blue signal for LASV Primary Screen (AID 1347083; calls by dose curve; tested in HEK293 reporter line; further: nearly all actives have a fitted effect of over 80% in size; further: potency means the concentration at half of the fitted maximal effect)
[3] = qHTS for Inhibitors of the Functional Ribonucleoprotein Complex (vRNP) of Lymphocytic Choriomeningitis Arenaviruses (LCMV): Viability assay - alamar blue signal for LCMV Primary Screen (AID 1347085; calls by dose curve; tested in HEK293 reporter line; further: nearly all actives have a fitted effect of over 80% in size; further: potency means the concentration at half of the fitted maximal effect)
[4] = molecular target: Nucleoprotein (Lymphocytic choriomeningitis virus (strain Armstrong)) (UniProt P09992); assay: qHTS for Inhibitors of the Functional Ribonucleoprotein Complex (vRNP) of Lymphocytic Choriomeningitis Arenaviruses (LCMV): LCMV Primary Screen - GLuc reporter signal (AID 1347086); further: nearly all actives have a fitted effect of over 70% in size; further: potency means the concentration at half of the fitted maximal effect
Nucleoprotein (Lymphocytic choriomeningitis virus (strain Armstrong)), sequence (P09992 whole entry, looked up): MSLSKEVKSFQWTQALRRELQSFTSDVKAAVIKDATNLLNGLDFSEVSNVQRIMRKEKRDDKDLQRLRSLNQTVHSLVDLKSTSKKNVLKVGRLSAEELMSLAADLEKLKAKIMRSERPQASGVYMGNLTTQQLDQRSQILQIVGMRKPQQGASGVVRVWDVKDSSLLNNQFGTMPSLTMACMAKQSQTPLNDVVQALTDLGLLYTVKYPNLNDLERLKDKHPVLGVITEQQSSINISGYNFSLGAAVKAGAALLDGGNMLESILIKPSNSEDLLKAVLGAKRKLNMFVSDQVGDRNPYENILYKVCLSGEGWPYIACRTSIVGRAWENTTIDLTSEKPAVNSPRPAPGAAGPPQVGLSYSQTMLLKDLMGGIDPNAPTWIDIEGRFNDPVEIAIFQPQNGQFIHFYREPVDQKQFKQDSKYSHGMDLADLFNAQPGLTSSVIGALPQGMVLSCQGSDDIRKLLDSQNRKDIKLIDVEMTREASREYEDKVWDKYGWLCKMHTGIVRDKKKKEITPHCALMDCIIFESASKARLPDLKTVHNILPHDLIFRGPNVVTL

[5] = Primary qHTS to identify inhibitors of SARS-CoV-2 cell entry (AID 1645846); settings: activity change, negative = inhibition: at 57.1 µM (top of the series) unless noted; further: nearly all actives have a fitted effect of over 45% in size; further: potency means the concentration at half of the fitted maximal effect
Outline: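 Luminescence readout (Bright-Glo luciferase) 48 h after pseudoparticle addition. HEK293-ACE2 cells, 1500/well; compound pre-incubation 1 h; Normalized to spike PP and bald PP.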

[6] = molecular target: Nuclear receptor subfamily 1 group I member 3 (Homo sapiens) (UniProt Q14994); assay: Primary qHTS for antagonist of constitutive androstane receptor (CAR) against the NCATS DSHEA and TCM libraries (AID 1794836; active means well fitted curve in the direction sought with a large enough effect; an effect the other way counts as inactive or inconclusive)
Nuclear receptor subfamily 1 group I member 3 (Homo sapiens), sequence (Q14994 whole entry, looked up): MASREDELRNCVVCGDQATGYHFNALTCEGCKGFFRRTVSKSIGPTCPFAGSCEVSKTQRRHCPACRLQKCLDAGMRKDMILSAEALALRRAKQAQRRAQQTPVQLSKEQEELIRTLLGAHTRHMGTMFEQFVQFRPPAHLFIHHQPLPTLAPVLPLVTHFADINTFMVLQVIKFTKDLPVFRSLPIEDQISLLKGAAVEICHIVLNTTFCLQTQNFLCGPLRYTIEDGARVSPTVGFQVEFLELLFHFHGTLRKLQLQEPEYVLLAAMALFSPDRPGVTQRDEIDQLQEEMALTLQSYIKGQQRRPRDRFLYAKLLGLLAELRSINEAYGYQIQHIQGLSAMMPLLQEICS
Outline: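 HepG2 cells stably carrying hCAR and a CYP2B6 luciferase reporter (2,500 cells/well) attached for 5 h, then received compounds with 48 uM CITCO for 24 h at 37C. ONE-Glo luminescence read antagonism; CellTiter-Fluor (405/540 nm) gave viability.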

[7] = molecular target: Alpha-galactosidase (Coffea arabica) (UniProt Q42656); assay: Counterscreen for Glucocerebrosidase Inhibitors: qHTS Assay for Coffee Bean alpha-Galactosidase at pH 4.5 (AID 957; active means well fitted curve in the direction sought with a large enough effect; an effect the other way counts as inactive or inconclusive)
Alpha-galactosidase (Coffea arabica), sequence (Q42656 whole entry, looked up): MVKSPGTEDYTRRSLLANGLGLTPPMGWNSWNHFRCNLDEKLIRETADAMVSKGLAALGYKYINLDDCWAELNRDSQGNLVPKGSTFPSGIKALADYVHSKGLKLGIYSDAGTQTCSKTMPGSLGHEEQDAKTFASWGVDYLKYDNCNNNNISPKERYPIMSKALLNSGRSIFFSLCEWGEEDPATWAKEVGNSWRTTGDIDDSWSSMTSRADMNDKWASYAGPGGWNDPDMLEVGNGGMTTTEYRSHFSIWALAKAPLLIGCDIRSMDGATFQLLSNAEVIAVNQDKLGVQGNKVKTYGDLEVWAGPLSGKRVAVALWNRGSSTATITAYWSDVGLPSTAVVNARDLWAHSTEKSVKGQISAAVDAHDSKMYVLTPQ
Outline: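 Fluorogenic qHTS at pH 4.5 (citrate buffer with Tween-20): 2 nM enzyme, 80 uM 4-MU-alpha-galactoside substrate, compound titrated 0.7 nM to 77 uM, 20 min room temperature. Glycine/NaOH stop; 4-MU read Ex 365/Em 440; Hill-equation AC50 against no-enzyme and enzyme controls.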

[8] = molecular target: Alpha-galactosidase (Coffea arabica) (UniProt Q42656); assay: Counterscreen for Glucocerebrosidase Inhibitors: qHTS Assay for Coffee Bean alpha-Galactosidase at pH 5.9 (AID 998; active means well fitted curve in the direction sought with a large enough effect; an effect the other way counts as inactive or inconclusive)
Outline: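 In 50 mM citric acid pH 5.9 with 0.005% Tween-20, coffee bean enzyme hydrolyses 80 uM 4-MU alpha-D-galactopyranoside over 20 min at RT. Activity is normalized to controls; AC50 comes from Hill-modelled concentration-response data.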

[9] = Validation screen for inhibitors of Lassa infection (AID 463096)
[10] = Inducers of the Endoplasmic Reticulum Stress Response (ERSR) in human glioma: Validation (AID 504836; active means well fitted curve in the direction sought with a large enough effect; an effect the other way counts as inactive or inconclusive)
Outline: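 Stably transfected U87-MG human glioma cells carrying a GRP78-based luminescent sensor were seeded at 1000 cells/well, pin-dosed with compounds and incubated 16 h. Luciferase reagent was then added, and end-point luminescence was read after 10 min at room temperature.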

[11] = qHTS profiling of the MIPE4 collection as inhibitors of Plasmodium falciparum (DD2) proliferation (AID 743345; call rule not given here); settings: P. falciparum Dd2 in erythrocytes, SYBR Green DNA, 72 h; at 28.5 µM (top of the series) unless noted
Outline: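 Parasite DNA was quantified by SYBR Green I fluorescence (ex 485, em 535 nm) after overnight lysis in saponin/Triton buffer at room temperature. Cultures at 0.3% parasitemia and 2.5% hematocrit were first exposed to compound for 72 h at 37 C; signals were normalised to artemisinin (0.29 uM) and vehicle wells.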

[12] = molecular target: M-phase phosphoprotein 8 (Homo sapiens) (UniProt Q99549); assay: qHTS Validation Assay for Inhibitors for MPP8 Chromodomain Interactions with Methylated Histone Tails (AID 488949; active means well fitted curve in the direction sought with a large enough effect; an effect the other way counts as inactive or inconclusive; further: potency means the concentration at half of the fitted maximal effect; nearly all actives have a fitted effect of over 55% in size)
M-phase phosphoprotein 8 (Homo sapiens), sequence (Q99549 whole entry, looked up): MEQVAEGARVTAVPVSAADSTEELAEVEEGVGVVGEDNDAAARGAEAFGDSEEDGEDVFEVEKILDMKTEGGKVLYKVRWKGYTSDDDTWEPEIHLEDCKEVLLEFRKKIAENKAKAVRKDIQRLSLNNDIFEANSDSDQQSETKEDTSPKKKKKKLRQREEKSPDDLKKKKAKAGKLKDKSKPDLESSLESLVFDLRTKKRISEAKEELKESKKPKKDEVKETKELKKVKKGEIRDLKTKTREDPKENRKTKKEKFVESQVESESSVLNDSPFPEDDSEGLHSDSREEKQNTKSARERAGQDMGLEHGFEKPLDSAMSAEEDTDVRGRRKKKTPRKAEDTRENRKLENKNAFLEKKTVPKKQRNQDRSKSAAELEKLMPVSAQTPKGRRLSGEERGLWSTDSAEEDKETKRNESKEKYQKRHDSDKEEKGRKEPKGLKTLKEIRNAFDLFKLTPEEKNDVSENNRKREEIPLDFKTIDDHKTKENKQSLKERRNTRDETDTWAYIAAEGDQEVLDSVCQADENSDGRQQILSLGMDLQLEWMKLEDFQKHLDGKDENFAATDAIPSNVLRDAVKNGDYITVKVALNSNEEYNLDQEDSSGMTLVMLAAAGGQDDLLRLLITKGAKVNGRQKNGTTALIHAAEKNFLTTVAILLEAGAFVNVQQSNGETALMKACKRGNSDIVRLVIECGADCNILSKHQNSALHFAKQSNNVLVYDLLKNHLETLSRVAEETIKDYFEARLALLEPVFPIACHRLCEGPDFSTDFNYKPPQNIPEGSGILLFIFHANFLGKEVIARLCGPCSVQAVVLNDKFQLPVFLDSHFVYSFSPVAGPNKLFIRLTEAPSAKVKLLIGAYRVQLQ
Outline: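 MPP8 (50 nM) was preincubated with biotinylated H3(1-18)K9me3 peptide (50 nM) in PBS pH 7.4, 0.01% Tween-20 for 30 min at room temperature, then with compounds for 30 min; binding was detected by AlphaScreen.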

[13] = molecular target: Chromobox protein homolog 1 (Homo sapiens) (UniProt P83916); assay: qHTS Validation Assay for Inhibitors of HP1-beta Chromodomain Interactions with Methylated Histone Tails (AID 488953; active means well fitted curve in the direction sought with a large enough effect; an effect the other way counts as inactive or inconclusive; further: potency means the concentration at half of the fitted maximal effect; nearly all actives have a fitted effect of over 50% in size)
Chromobox protein homolog 1 (Homo sapiens), sequence (P83916 whole entry, looked up): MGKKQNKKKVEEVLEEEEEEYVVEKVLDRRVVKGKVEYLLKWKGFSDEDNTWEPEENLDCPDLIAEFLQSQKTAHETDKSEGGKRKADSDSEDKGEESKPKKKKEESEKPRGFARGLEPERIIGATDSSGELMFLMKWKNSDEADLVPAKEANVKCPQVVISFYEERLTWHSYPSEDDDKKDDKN
Outline: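 AlphaScreen proximity signal from streptavidin donor and nickel chelate acceptor beads (final 10 ug/mL) after 30 min dark incubation. Compounds had 30 min at room temperature with preformed complex of 50 nM HP1-beta and 50 nM b-H3(1-18)K9me3 in PBS pH 7.4 with 0.01% Tween-20.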

[14] = molecular target: Arylsulfatase A (Homo sapiens) (UniProt P15289); assay: qHTS screen for enhancers of Arylsulfatase A (ASA1): LOPAC Validation Assay (AID 720538; active means well fitted curve in the direction sought with a large enough effect; an effect the other way counts as inactive or inconclusive)
Arylsulfatase A (Homo sapiens), sequence (P15289 whole entry, looked up): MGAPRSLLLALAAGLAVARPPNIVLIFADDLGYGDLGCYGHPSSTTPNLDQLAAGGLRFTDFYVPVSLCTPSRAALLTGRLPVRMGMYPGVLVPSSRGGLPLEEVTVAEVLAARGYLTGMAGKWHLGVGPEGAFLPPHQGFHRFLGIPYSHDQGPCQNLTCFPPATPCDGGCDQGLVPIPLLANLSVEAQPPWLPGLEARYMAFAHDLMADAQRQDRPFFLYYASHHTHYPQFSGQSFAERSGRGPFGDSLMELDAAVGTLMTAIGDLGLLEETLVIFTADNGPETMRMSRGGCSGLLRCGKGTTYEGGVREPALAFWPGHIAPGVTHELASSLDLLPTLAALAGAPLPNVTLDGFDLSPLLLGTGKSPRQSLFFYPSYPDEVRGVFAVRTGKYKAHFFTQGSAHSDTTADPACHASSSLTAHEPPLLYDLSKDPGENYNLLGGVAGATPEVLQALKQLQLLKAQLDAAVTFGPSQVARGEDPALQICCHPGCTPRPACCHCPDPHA
Outline: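 SV40-transformed skin fibroblasts from an MLD patient (ASA-I179S) were treated with compounds for 48h at 37 degree C, then lysed with 0.5mM pNCS final substrate for 14h at room temperature; NaOH stop, fluorescence read (Ex=525 nm; Em=598 nm).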

C=CC(=O)N1CCc2ccc(-n3c(=O)ccc4cnc5ccc(-c6cnn(C)c6)cc5c43)cc21
active: Potency [5] 3550 nM
inactive: Potency [1] | Potency [2] | Potency [3] | Potency [4]

CSc1cccc(Nc2ncc3cc(-c4c(Cl)cccc4Cl)c(=O)n(C)c3n2)c1
inactive: Potency [1] | Potency [2] | Potency [3] | Potency [4]
-95.8%: activity change, negative = inhibition [5]

O=c1c(-c2ccc(O)cc2)coc2cc(O[C@@H]3O[C@H](CO)[C@H](O)[C@H](O)[C@H]3O)ccc12
inactive: Potency [1] | Potency [2] | Potency [3] | Potency [4] | Potency [6]

C[C@@]12C[C@@]3(O)O[C@@H](O1)[C@]1(COC(=O)c4ccccc4)[C@@H]3C[C@@]12O[C@@H]1O[C@H](CO)[C@@H](O)[C@H](O)[C@@H]1O
inactive: Potency [1] | Potency [2] | Potency [3] | Potency [4] | Potency [6]

CC(C)NC[C@H](O)COc1cccc2[nH]ccc12
inactive: outcome [7] | outcome [8] | Potency [9] | outcome [10] | Potency [1] | Potency [2] | Potency [3] | Potency [4]

O=[N+]([O-])c1ccc(Nc2ccccc2-c2ccccc2)c2nonc12
inactive: Potency [1] | Potency [2] | Potency [3] | Potency [4]
active: Potency [5] 7940 nM

CC(=O)OC/C=C/c1ccccc1
inactive: Potency [1] | Potency [2] | Potency [3] | Potency [4] | Potency [6]

CC[C@H](CC#N)OC(=O)N[C@@H](C)c1cccc(NC(=O)Nc2ccc(-c3cnco3)c(OC)c2)c1
active: Potency [1] 1530 nM | Potency [2] 769 nM | Potency [3] 968 nM | Potency [4] 769 nM
66.9%: parasite growth remaining, % of DMSO control (lower = more inhibition) [11]
-97.5%: activity change, negative = inhibition [5]

CNC(=O)c1ccc(C)c(-n2c(C)cc(OCc3ccc(F)cc3F)c(Br)c2=O)c1
inactive: Potency [1] | Potency [2] | Potency [3] | Potency [4]
active: Potency [5] 22400 nM

C[C@H](Cc1ccc(O)c(O)c1)[C@@H](C)Cc1ccc(O)c(O)c1
inactive: outcome [7] | outcome [8] | Potency [9] | outcome [10] | Potency [1] | Potency [2] | Potency [3] | Potency [4]
-10.6%: activity change, negative = inhibition [5]

O=c1cc(-c2ccc(O)cc2)oc2cc(O)cc(O)c12
inactive: outcome [7] | outcome [8] | outcome [10] | Potency [1] | Potency [2] | Potency [3] | Potency [4] | Potency [6]

COc1ccc(C(C)=O)c(O)c1
inactive: Potency [1] | Potency [2] | Potency [3] | Potency [4] | Potency [6]

Nc1ncnc2c1c(-c1cnc3[nH]ccc3c1)nn2C1CCCC1
active: Potency [1] 6850 nM | Potency [2] 1720 nM | Potency [3] 2170 nM | Potency [4] 6110 nM | Potency [5] 10000 nM

N#C/C(=C\c1ccc(O)c(O)c1)C(=O)NCCCNC(=O)/C(C#N)=C/c1ccc(O)c(O)c1
inactive: outcome [7] | outcome [8] | Potency [9] | outcome [10] | Potency [1] | Potency [2] | Potency [3] | Potency [4]
active: Potency [12] 316 nM and 2.12 µM | Potency [13] 3770 nM

NO
active: Potency [13] 6 nM
inactive: outcome [7] | outcome [8] | Potency [9] | outcome [10] | Potency [14] | Potency [1] | Potency [2] | Potency [3] | Potency [4]

Cc1cc(CN2CCN(c3c(Br)cnc4nc(-c5ccc(N6CCN(C)CC6)cc5)[nH]c34)CC2)no1
inactive: Potency [1] | Potency [2] | Potency [3] | Potency [4]
active: Potency [5] 3160 nM

Cc1csc(-c2nnc(Nc3ccc(Oc4ncccc4-c4ccnc(N)n4)cc3)c3ccccc23)c1
inactive: Potency [1] | Potency [4]
active: Potency [2] 6850 nM | Potency [3] 19300 nM | Potency [5] 15800 nM

C=C(C)[C@@H]1CC=C(C=O)CC1
inactive: Potency [1] | Potency [2] | Potency [3] | Potency [4]

COC[C@H](NC(=O)c1cnc(C)s1)C(=O)N[C@@H](COC)C(=O)N[C@@H](Cc1ccccc1)C(=O)[C@@]1(C)CO1
active: Potency [1] 273 nM | Potency [2] 685 nM | Potency [3] 685 nM | Potency [4] 769 nM
-97.7%: activity change, negative = inhibition [5]

O=c1oc2cc(O)ccc2s1
-12.6%: activity change, negative = inhibition [5]
inactive: Potency [1] | Potency [2] | Potency [3] | Potency [4]
